One may read the IC90 as the point of the concentration-response curve where the effect stands at 90%.

Structures are written as SMILES.

This experiment can be described thus: A High Throughput Confirmatory Assay used to Identify Novel Compounds that Inhibit Mycobacterium Tuberculosis in the absence of Glycerol using Purified and Synthesized Compounds (6). Type of experiment: functional.
On to `COc1c(N2CCNC(C)C2)c(F)cc2c(=O)c(C(=O)O)cn(C3CC3)c12` (centres undefined), for which the IC90 was > 170 nM (active).

`CC[N+](C)(CC)CCCCOc1ccc2c(c1)C(=O)c1cc(OCCCC[N+](C)(CC)CC)ccc1-2`: the IC90 was > 2700 nM (active).

Consider `CC(C)/N=c1\cc2n(-c3ccc(Cl)cc3)c3ccccc3nc-2cc1Nc1ccc(Cl)cc1`, for which the IC90 was > 230 nM (active).

Regarding `CO[C@H]1/C=C/O[C@@]2(C)Oc3c(C)c(O)c4c(O)c(c(C=NN5CCN(C)CC5)c(O)c4c3C2=O)NC(=O)/C(C)=C\C=C\[C@H](C)[C@H](O)[C@@H](C)[C@@H](O)[C@@H](C)[C@H](OC(C)=O)[C@@H]1C`, the IC90 was > 20 nM (active).
